System: ULK2
Conditions: concentration: 1 μM, replicates: in singlicate; n = 1
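Also: KINOMEscan kinase panel screen.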

NS(=O)(=O)CCc1cccc(Nc2nccc(-c3c(-c4cccc(NC(=O)c5c(F)cccc5F)c4)nn4ccccc34)n2)c1 [GSK336735] and COc1ccc(Nc2nccc(N3CCC(NC(=O)Nc4cccc(C(C)=O)c4)C3)n2)cc1 (stereo not shown) [GSK1379731] are the same in “%Inh” value: 0% for the first, 0% for the second.

Compared with Cc1nnc(-c2ccc3ncc(-c4ccc(S(C)=O)cc4)n3c2)o1 (stereo not shown), N#Cc1c(N2CCOCC2)sc(-c2ccn[nH]2)c1-c1ccc(Cl)cc1 is lower in “%Inh” value: 18% for the first, 15% for the second.

Going from NCC(NC(=O)c1cc(-c2cn[nH]c2)c(-c2ccnc3[nH]ccc23)s1)c1ccccc1.O=C(O)C(F)(F)F.O=C(O)C(F)(F)F (stereo not shown) [GSK1325775] to c1ccc(-c2n[nH]cc2-c2ccnc3ccccc23)nc1 [GW271431], the “%Inh” value falls from 7% to 0%.

With Nc1nc(-c2ccc3c(N)n[nH]c3c2)cc(N2CCCC2)n1 [GSK2227430] the “%Inh” value was 0%.

— publication PMC5540273 (PLoS ONE, 2017)
